# Assay outcomes (PubChem)
# In the library only some 31% were active in any assay of this set; here they are far more common.
# CYP2C19 act – human CYP2C19 activators, primary screen, biochemical, luminescence. recombinant CYP2C19, luciferin-H EGE luminescence; stronger effect = higher value; 0 = fully inhibited enzyme, 1 = untreated enzyme. activation factor at 5 µM. Cytochrome P450 2C19 (Homo sapiens), P33261. 96,000 tested, under 10 active;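 active = activation factor of at least 2 at 5 µM in the primary screen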;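 note: 0 = wells with 2.5 mM tranylcypromine and 1 = vehicle-only wells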
# Target sequence (P33261 whole entry, looked up): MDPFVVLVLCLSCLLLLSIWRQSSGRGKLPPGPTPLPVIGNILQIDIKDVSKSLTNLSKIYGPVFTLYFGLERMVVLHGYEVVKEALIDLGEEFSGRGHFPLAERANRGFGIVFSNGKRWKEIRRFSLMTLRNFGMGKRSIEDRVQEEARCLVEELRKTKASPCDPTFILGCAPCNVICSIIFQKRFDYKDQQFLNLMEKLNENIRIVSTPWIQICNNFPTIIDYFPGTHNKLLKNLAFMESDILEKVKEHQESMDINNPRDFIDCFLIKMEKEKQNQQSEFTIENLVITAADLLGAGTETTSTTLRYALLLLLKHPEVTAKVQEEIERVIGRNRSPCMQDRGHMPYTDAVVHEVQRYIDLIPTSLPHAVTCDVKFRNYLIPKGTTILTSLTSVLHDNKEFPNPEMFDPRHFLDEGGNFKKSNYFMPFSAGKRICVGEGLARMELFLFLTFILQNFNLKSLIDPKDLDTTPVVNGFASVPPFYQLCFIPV
# CYP2C9 inh – blockers of cytochrome P450 2C9 activity – biochemical, luminescence, ADME assay, primary screen; P11712; CYP2C9 Supersomes, luciferin-H conversion; inhibition, % at 5 µM; 96,000 compounds, 20% hits;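 active = blocking of liver enzyme CYP2C9 beyond about 50% at 5 µM, limit read from the data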
# CYP2C19 inh – blockers of cytochrome P450 2C19 activity – biochemical, luminescence, ADME assay, primary screen. CYP2C19 Supersomes, luciferin-H EGE luminescence, 30 min. inhibition, % at 5 µM. 96,000 compounds, 21% hits;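 active = CYP2C19 inhibition above a set limit at 5 µM in the primary screen, cut at about 50% in these data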;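 note: plate controls were negative control wells for no effect and 2.5 mM tranylcypromine positive control for full effect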
# CYP2C9 activ – human CYP2C9 activators, primary screen, biochemical, luminescence. Cytochrome P450 2C9 (Homo sapiens), P11712. recombinant CYP2C9, luciferin-H conversion; stronger effect = higher value; factor 1 = untreated enzyme, 0 = blocked. activation factor at 5 µM. 96,000 compounds, 1.4% hits;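 active = activation factor of 2 or more for CYP2C9 at a 5 µM dose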;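 note: 0 = sulfaphenazole-blocked wells and 1 = vehicle-only wells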
# * = called active by the depositor.
SMILES,CYP2C19 act,CYP2C9 inh,CYP2C19 inh,CYP2C9 activ
C=CCn1c(O)c(C(=O)CCCCCC)c(=O)[nH]c1=O,0.9,57.3*,5.4,0.4
C=CCn1c(O)c(C(C)=Nc2ccc(C(=O)OCC)cc2)c(=O)[nH]c1=O,0.6,47.9,41.6,0.5
CCC(=O)c1cn(Cc2ccccc2C#N)c2ccccc12,0.2,51.5*,76.4*,0.5
C=CCn1c(O)c(C(C)=NCc2cc(OC)cc(OC)c2)c(=O)[nH]c1=O,0.2,84.8*,83.0*,0.2
CC(=O)OC1(c2ccccc2)CCN(C)C2CCCCC21 (centres undefined),1.2,-31.3,-19.6,1.3
Cc1ccc(-n2c(O)c(C=NCc3cccnc3)c(=O)[nH]c2=O)cc1C,0.8,20.8,19.3,0.8
O=C1NC(=O)C(CCc2ccncc2)(Cc2ccc3c(c2)OCO3)C(=O)N1CCc1ccccc1 (centres undefined),0,89.5*,99.1*,0.1
N#Cc1cc2c(nc1SCC(=O)Nc1cc(Cl)cc(Cl)c1)C1CCN2CC1,1,39.3,4.6,0.6
O=c1[nH]c(=O)n(CCc2ccccc2)c(O)c1C=NCCCn1ccnc1,0.5,72.9*,50.3*,0.3
CCCCn1c(O)c(C(CC)=NCc2ccc(F)cc2)c(=O)[nH]c1=O,0.6,71.4*,40.8,0.3
CCC12CN3CCN(CC(C3)/C1=N\O)C2,1,1.0,-1.4,1
O=C(NCC(c1cccnc1)N1CCN(c2ccccc2F)CC1)Oc1ccccc1 (centres undefined),0.2,85.1*,77.5*,0.1
CC1CCCC(C2(O)C(=O)Nc3ccccc32)C1=O (centres undefined),1.1,-17.9,-6.0,1.2
O=C(N/N=C1/CN2CCC1CC2)c1cc2ccccc2cc1O,1.1,-3.5,-10.3,1
Cc1ccccc1CS(=O)(=O)Cc1ccc(C(=O)N2CCC3(CC2)OCCO3)o1,0.7,26.9,25.4,0.7
O=c1[nH]c(=O)n(Cc2ccccc2)c(O)c1C=NCCCn1ccnc1,0.9,63.5*,7.3,0.4
CCCCn1c(O)c(C=NCCCn2ccnc2)c(=O)[nH]c1=O,0.8,46.2,21.6,0.5
COc1ccc(OC)c(-n2c(O)c(C=NCc3ccc4c(c3)OCO4)c(=O)[nH]c2=O)c1,1,-2.3,0.1,1
Cc1sc2ncn(CC(=O)NCCCC(=O)N3CCC4(CC3)OCCO4)c(=O)c2c1C,0.5,13.0,48.7,0.9
O=C(Nc1ccc(Cl)cc1C(=O)c1ccccc1)c1ccc(Br)o1,1.1,-8.5,-14.7,1.1
Cc1cccc(C2=NCC(=O)N(CC(=O)NCc3ccco3)c3sc4c(c32)CCCC4)c1,0.5,59.1*,50.7*,0.4
Fc1ccc(CCNCc2ccc(Cl)c(Cl)c2)cc1,0,6.6,96.2*,0.9
COc1cc(OC)c(OC)cc1CNCCc1ccc(OC)c(OC)c1,1.1,-3.3,-8.4,1
CCCCn1c(O)c(C(C)=NCCCN(CC)CC)c(=O)[nH]c1=O,1,11.5,-1.4,0.9
CCOC(=O)CNC(=O)CSP(=S)(OCC)OCC,0,69.6*,96.4*,0.3
SMILES,CYP2C19 act,CYP2C9 inh,CYP2C19 inh,CYP2C9 activ
c1ccc2c(CNC3CCCCCC3)c[nH]c2c1,0.8,8.0,22.1,0.9
O=c1[nH]c(=O)n(-c2cccc3ccccc23)c(O)c1C=NCCCn1ccnc1,0.8,74.9*,21.7,0.3
CN(C)C(=O)Oc1cccc2c(OC(=O)N(C)C)cccc12,1.1,21.2,-10.2,0.8
Cc1cc(S(=O)(=O)NCc2ccccc2)ccc1OCC(=O)N1CCN(C)CC1,1.1,4.5,-13.0,1
Cc1cc(OC(=O)CCNC(=O)OC(C)(C)C)c2c3c(c(=O)oc2c1)CCC3,0.7,29.3,28.7,0.7
COc1ccc(CCN(C)Cc2ccncc2)cc1OC,0.2,67.3*,81.8*,0.3
CCOc1cc(C2NCc3ccccc3-n3cccc32)ccc1O (centres undefined),0.4,74.6*,60.8*,0.3
CCOC(=O)c1cn2nc(OP(=S)(OCC)OCC)cc2nc1C,0,82.5*,98.3*,0.2
CCOc1cccc(C2NCc3ccccc3-n3cccc32)c1O (centres undefined),0.6,26.1,38.2,0.7
COC(=O)c1cc2c(s1)=NC=NP=2(N1CCOCC1)N1CCOCC1,0.7,48.0,27.7,0.5
CC(C)Oc1cc(-n2c(=S)[nH]c3ccccc3c2=O)c(Cl)cc1Cl,0.1,71.5*,90.2*,0.3
O=C(COc1ccc2ccccc2c1)N1CCN(CC2CC3C=CC2C3)CC1 (centres undefined),0.9,27.0,14.6,0.7
CCN(CC)CCCN=C(C)c1c(O)n(-c2ccccc2)c(=O)[nH]c1=O,1.1,-5.4,-5.4,1.1
CCOc1cc2[nH]c(=S)n(CCCC(=O)N3CCC4(CC3)OCCO4)c(=O)c2cc1OCC,0.5,55.2*,52.0*,0.4
CN1CCc2nc(SCC(=O)OC(C)(C)C)c(C#N)cc2C1,0.3,22.4,70.6*,0.8
N#Cc1ccccc1Cn1cc(C(=O)C2CC2)c2ccccc21,0.7,17.1,30.9,0.8
CCOP(=O)(OCC)C(CC)N1CCOCC1 (centres undefined),1,-7.0,-4.6,1.1
CC1(C)CC(=O)C(C=NCCN2CCN(C(=O)Cc3ccc(Cl)cc3)CC2)=C(O)C1,0.1,63.2*,90.3*,0.4
O=C(NC1CC1)C1CSC(c2cccnc2)=N1 (centres undefined),1,-0.2,-4.7,1
COc1cccc(-c2cc(C(F)(F)F)n3nc(C(=O)N4CCC5(CC4)OCCO5)cc3n2)c1,0.2,69.0*,77.3*,0.3
CN(C)C1=C(C#N)C(c2ccccc2)=NP(N(C)C)(N(C)C)=N1,1,14.8,3.3,0.9
C=CCn1c(O)c(C(CC)=Nc2cc(OC)ccc2OC)c(=O)[nH]c1=O,0.2,90.0*,79.3*,0.1
CCOP1(=S)Oc2cc3c(cc2C(C(=O)OC)(C(F)(F)F)O1)OCO3 (centres undefined),0,89.1*,98.2*,0.1
CC1CN(O)C2CCc3c(no[n+]3[O-])C12O (centres undefined),1.1,-12.3,-9.9,1.1
O=C(C1CC(c2ccccc2O)=NO1)N1CCC2(CC1)OCCO2 (centres undefined),0,3.1,100.0*,1
SMILES,CYP2C19 act,CYP2C9 inh,CYP2C19 inh,CYP2C9 activ
CCn1cc(C(=O)c2cccs2)c2ccccc21,0.9,-208.7,10.9,3.1*
CCN1CCN(Cc2nnnn2C(C)(C)C)CC1,0.5,-0.7,45.2,1
Cc1cc(C=O)c(C)n1CC1CCCO1 (centres undefined),1,-3.1,1.8,1
CN1CCc2nc(N)c(C#N)c(-c3ccccc3)c2C1,1.1,-10.4,-10.8,1.1
O/N=C1/C(=C\c2ccccc2)N2CCC1CC2,0.2,34.7,83.3*,0.7
COP(=S)(OC)SCN1C(=O)c2ccccc2C1=O,0,70.7*,98.5*,0.3
